According to the supplement of paper PMC6411743:
± gives the standard deviation of the averaged measurements. Of roughly 6,200 targets only a part is listed; those with the largest changes were picked by preference.

Compound: Nc1ncnc2c1ncn2[C@@H]1O[C@H](COP(=O)(O)OP(=O)(O)NP(=O)(O)O)[C@@H](O)[C@H]1O [adenylyl imidodiphosphate]
Test: NP40-soluble protein abundance relative to vehicle (solubility fold change) (ratio); higher = more soluble protein in presence of AMP-PNP
Procedure, shortened: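 Jurkat crude lysate (Dounce-homogenised) was treated with eight concentrations from 0.1 to 10 mM for 10 min at room temperature, then 3 min at 37 °C. It was solubilised with 0.8% NP40 and benzonase (60 min, 4 °C) and ultracentrifuged, and the supernatant was TMT-labelled for LC-MS/MS. Intensities were vsn-normalised, and the value is the fold change against the NP40-processed vehicle per replicate, from three independent experiments.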

Chain of UniProt Q9NYF8 (Q9NYF8 whole entry, one chain of several): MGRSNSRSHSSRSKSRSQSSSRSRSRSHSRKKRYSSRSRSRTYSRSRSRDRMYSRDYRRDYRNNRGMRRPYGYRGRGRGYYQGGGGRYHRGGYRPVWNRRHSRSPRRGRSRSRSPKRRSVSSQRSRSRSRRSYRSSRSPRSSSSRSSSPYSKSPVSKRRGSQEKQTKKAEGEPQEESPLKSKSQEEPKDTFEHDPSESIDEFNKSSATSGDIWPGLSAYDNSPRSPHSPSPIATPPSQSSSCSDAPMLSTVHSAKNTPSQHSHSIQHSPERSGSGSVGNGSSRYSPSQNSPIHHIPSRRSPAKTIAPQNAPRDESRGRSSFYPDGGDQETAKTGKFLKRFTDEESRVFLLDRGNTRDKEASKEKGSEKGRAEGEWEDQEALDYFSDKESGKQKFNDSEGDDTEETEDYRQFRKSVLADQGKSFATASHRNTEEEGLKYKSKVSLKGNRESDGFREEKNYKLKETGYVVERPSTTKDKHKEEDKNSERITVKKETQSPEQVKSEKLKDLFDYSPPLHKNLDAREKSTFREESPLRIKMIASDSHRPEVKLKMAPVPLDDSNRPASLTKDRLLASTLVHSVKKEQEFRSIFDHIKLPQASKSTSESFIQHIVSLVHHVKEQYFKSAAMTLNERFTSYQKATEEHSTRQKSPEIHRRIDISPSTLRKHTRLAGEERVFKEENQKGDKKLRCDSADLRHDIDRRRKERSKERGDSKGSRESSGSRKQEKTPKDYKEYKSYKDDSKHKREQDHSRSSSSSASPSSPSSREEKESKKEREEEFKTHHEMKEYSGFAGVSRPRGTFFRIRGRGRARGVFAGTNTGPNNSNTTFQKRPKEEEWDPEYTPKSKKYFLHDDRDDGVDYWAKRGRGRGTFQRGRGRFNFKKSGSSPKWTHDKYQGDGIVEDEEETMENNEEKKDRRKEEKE
Chain of UniProt Q9BVW5 (Q9BVW5 whole entry): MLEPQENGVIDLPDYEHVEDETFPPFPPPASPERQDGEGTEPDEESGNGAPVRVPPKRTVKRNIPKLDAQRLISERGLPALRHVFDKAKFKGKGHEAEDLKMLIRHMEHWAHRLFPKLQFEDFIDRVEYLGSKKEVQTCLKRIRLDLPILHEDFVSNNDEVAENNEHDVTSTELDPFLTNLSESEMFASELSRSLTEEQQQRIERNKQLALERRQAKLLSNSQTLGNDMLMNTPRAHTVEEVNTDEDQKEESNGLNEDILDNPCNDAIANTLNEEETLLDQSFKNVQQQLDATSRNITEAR
Chain of UniProt Q9ULE6 (Q9ULE6 whole entry): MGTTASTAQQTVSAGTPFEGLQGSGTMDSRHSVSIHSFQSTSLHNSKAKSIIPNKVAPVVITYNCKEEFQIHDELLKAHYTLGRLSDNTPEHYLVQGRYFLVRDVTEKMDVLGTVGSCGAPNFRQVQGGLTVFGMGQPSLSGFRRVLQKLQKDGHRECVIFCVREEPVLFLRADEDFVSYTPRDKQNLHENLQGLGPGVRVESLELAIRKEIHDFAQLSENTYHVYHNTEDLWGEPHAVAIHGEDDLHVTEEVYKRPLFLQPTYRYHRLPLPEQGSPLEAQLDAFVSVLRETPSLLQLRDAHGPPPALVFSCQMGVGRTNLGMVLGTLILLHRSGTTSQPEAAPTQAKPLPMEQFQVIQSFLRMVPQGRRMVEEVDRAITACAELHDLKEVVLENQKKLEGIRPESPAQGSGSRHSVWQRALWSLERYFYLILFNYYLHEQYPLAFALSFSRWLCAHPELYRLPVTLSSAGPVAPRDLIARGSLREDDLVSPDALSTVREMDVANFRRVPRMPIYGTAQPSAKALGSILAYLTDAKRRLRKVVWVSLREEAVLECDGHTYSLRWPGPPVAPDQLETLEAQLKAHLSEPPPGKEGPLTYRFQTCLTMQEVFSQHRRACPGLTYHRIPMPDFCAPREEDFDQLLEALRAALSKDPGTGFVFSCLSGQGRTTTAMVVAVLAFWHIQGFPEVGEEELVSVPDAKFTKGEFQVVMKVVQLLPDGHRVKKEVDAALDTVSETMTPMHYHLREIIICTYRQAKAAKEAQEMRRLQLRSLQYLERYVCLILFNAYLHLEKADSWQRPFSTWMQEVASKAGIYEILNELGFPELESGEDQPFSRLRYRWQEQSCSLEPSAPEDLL
Chain of UniProt Q9Y3B4 (Q9Y3B4 whole entry): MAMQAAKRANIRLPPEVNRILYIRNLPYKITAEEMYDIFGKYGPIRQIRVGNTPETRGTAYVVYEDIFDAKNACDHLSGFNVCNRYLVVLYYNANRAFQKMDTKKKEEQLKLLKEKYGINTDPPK
Chain of UniProt Q99615 (Q99615 whole entry): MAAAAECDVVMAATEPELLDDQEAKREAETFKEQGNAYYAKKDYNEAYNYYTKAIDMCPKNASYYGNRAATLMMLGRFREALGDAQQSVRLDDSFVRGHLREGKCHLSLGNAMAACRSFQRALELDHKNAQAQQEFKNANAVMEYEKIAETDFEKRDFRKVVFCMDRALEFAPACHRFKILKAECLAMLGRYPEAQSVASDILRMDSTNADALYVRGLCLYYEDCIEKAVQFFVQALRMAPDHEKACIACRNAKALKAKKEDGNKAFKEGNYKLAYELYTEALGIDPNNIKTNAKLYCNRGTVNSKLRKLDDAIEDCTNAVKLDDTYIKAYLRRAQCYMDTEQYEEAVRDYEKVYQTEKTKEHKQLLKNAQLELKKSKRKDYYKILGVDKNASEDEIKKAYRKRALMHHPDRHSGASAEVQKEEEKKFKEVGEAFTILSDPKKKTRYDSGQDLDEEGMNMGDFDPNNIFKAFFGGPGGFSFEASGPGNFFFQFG
Chain of UniProt Q9BSU1 (Q9BSU1 whole entry): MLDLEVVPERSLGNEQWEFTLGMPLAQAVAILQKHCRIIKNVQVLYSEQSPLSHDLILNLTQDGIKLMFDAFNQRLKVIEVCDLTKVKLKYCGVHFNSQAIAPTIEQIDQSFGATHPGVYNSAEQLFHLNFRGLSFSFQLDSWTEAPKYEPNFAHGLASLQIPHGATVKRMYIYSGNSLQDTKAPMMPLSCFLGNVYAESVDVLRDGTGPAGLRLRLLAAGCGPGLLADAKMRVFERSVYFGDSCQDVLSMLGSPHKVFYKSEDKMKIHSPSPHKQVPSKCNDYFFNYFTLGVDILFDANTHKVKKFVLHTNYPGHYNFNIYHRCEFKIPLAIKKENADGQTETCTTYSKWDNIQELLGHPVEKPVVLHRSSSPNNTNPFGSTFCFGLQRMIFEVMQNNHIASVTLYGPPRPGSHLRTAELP
Chain of UniProt Q9NVP1 (Q9NVP1 whole entry): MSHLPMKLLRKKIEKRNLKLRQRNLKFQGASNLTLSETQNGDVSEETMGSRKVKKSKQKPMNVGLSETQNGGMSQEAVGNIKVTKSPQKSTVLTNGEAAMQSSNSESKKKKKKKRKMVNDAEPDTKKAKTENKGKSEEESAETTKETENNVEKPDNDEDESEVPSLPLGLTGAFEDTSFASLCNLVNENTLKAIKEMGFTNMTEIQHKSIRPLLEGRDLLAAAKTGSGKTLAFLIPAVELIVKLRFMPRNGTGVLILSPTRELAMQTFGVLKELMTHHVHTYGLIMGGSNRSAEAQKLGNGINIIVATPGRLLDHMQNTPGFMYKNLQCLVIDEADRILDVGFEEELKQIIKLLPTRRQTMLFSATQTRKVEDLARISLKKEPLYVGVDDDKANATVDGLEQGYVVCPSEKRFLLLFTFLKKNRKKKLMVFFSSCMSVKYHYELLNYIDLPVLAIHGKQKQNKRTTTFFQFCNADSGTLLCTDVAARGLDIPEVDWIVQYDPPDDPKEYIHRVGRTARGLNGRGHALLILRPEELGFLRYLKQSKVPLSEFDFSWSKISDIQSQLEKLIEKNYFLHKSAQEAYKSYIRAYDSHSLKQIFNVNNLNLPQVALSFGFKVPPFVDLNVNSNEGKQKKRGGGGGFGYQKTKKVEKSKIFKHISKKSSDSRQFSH
Chain of UniProt Q9C0B0 (Q9C0B0 whole entry): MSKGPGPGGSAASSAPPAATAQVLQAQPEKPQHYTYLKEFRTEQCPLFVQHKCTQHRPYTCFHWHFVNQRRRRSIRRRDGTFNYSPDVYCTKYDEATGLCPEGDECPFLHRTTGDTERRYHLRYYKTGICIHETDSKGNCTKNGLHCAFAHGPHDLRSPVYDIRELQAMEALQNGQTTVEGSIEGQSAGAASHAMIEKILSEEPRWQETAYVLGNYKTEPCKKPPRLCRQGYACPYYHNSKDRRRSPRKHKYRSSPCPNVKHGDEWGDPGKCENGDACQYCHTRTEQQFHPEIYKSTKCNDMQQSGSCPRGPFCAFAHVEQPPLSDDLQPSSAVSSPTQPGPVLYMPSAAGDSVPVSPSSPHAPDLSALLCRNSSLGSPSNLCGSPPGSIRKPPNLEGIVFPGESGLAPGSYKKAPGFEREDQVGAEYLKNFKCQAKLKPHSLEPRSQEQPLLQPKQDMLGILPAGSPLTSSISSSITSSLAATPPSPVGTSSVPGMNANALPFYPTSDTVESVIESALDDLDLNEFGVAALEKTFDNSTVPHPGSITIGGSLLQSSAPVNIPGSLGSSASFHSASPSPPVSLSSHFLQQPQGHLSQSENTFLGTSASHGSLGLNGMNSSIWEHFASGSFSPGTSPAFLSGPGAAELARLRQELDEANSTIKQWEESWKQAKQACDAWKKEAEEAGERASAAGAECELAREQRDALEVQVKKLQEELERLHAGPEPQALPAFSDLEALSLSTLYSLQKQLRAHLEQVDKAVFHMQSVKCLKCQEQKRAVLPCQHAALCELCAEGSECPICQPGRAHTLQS
Chain of UniProt Q99436 (Q99436 whole entry): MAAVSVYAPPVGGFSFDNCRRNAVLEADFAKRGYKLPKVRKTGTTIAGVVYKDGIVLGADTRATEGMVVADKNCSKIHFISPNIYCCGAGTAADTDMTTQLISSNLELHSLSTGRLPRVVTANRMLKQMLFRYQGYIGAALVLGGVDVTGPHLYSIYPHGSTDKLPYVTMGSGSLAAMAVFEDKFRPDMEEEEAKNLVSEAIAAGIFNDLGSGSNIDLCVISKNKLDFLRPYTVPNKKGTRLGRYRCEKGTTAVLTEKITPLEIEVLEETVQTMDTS
Chain of UniProt Q9NZ45 (Q9NZ45 whole entry): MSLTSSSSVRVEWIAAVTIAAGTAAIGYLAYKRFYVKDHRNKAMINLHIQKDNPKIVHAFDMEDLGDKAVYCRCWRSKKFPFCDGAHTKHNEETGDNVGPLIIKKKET

Target	NP40-soluble protein abundance (concentration: 1mM)	NP40-soluble protein abundance (concentration: 2mM)	NP40-soluble protein abundance (concentration: 4mM)	NP40-soluble protein abundance (concentration: 6mM)	NP40-soluble protein abundance (concentration: 8mM)	NP40-soluble protein abundance (concentration: 10mM)
DDX18 (UniProt Q9NVP1)	1.03 ± 0.045	1.03 ± 0.013	1.16 ± 0.046	1.24 ± 0.075	1.35 ± 0.12	1.43 ± 0.15
UniProt Q9NYF8|Q9NYF8-2|Q9NYF8-3|E9PK91	1.1 ± 0.018	1.19 ± 0.08	1.19 ± 0.033	1.29 ± 0.1	1.31 ± 0.11	1.43 ± 0.12
NANS (UniProt Q9NR45)	0.981 ± 0.015	0.932 ± 0.043	0.939 ± 0.011	0.954 ± 0.015	0.948 ± 0.036	0.918 ± 0.027
NARS2 (UniProt Q96I59)	0.955 ± 0.032	0.904 ± 0.033	0.927 ± 0.036	1 ± 0.048	1 ± 0.011	0.963 ± 0.066
UniProt Q9ULE6	0.981 ± 0.025	0.96 ± 0.013	1.01 ± 0.02	0.959 ± 0.027	0.957 ± 0.016	0.944 ± 0.025
MECR (UniProt Q9BV79)	1.04 ± 0.021	1.21 ± 0.051	1.07 ± 0.011	1.04 ± 0.024	1.048 ± 0.0045	1.05 ± 0.03
PSMB7 (UniProt Q99436)	0.946 ± 0.04	0.909 ± 0.061	0.906 ± 0.057	0.928 ± 0.086	0.918 ± 0.081	0.9 ± 0.13
XPO7 (UniProt Q9UIA9)	0.973 ± 0.036	0.932 ± 0.035	0.96 ± 0.019	0.958 ± 0.037	0.966 ± 0.015	0.939 ± 0.03
ANKRA2 (UniProt Q9H9E1)	0.912 ± 0.057	0.91 ± 0.023	0.911 ± 0.025	0.97 ± 0.087	0.99 ± 0.058	0.963 ± 0.05
TIPIN (UniProt Q9BVW5)	0.948 ± 0.06	1.04 ± 0.14	0.933 ± 0.072	0.928 ± 0.063	0.911 ± 0.057	0.929 ± 0.093
UniProt Q96T76|Q96T76-8|Q96T76-9	0.964 ± 0.013	0.929 ± 0.082	0.972 ± 0.032	0.987 ± 0.036	1.002 ± 0.0053	0.9354 ± 0.0075
UniProt Q96L91|Q96L91-2|Q96L91-3|Q96L91-5	1.03 ± 0.036	1.09 ± 0.038	1.05 ± 0.028	1.05 ± 0.061	1.03 ± 0.057	1.1 ± 0.084
UniProt Q9UK76	1.08 ± 0.088	1.1 ± 0.08	1.03 ± 0.067	0.982 ± 0.092	0.893 ± 0.037	0.973 ± 0.1
SRPRB (UniProt Q9Y5M8)	1.05 ± 0.021	1.06 ± 0.011	1.04 ± 0.021	1.08 ± 0.014	1.04 ± 0.014	1.08 ± 0.033
DNAJC7 (UniProt Q99615)	1.02 ± 0.012	1.05 ± 0.052	1.01 ± 0.015	1.03 ± 0.016	1.02 ± 0.013	1.04 ± 0.024
UniProt Q9BRG1|K7EKV4	1.04 ± 0.028	0.957 ± 0.094	1.02 ± 0.063	0.931 ± 0.043	0.982 ± 0.071	0.942 ± 0.099
UniProt Q9NPG3|Q9NPG3-2	1.01 ± 0.013	1.05 ± 0.037	1.07 ± 0.021	1.06 ± 0.034	1.06 ± 0.022	1.09 ± 0.067
UniProt Q9NRY4	0.9859 ± 0.0086	0.971 ± 0.035	0.999 ± 0.028	0.984 ± 0.03	0.964 ± 0.036	0.935 ± 0.024
UNK (UniProt Q9C0B0)	1.071 ± 0.0069	1.12 ± 0.056	1.11 ± 0.021	1.09 ± 0.072	1.1 ± 0.045	1.11 ± 0.033
C16orf70 (UniProt Q9BSU1)	1.01 ± 0.056	0.978 ± 0.029	0.982 ± 0.042	1.01 ± 0.018	1.02 ± 0.02	1.05 ± 0.02
UniProt Q9Y3B4	0.976 ± 0.061	0.981 ± 0.076	0.993 ± 0.019	0.968 ± 0.016	1.05 ± 0.051	1.01 ± 0.06
UniProt Q9Y5B6|Q9Y5B6-2	1.03 ± 0.048	1.05 ± 0.017	1.07 ± 0.057	1.06 ± 0.051	1.07 ± 0.049	1.14 ± 0.053
CHST12 (UniProt Q9NRB3)	1.001 ± 0.0077	0.999 ± 0.01	0.9935 ± 0.0064	1 ± 0.016	1.017 ± 0.0078	1.011 ± 0.0063
UniProt Q9NXR1|Q9NXR1-2|X5DR54	0.994 ± 0.029	1.07 ± 0.041	1.01 ± 0.025	0.978 ± 0.019	0.985 ± 0.026	0.9852 ± 0.0096
UniProt Q9BU76|Q9BU76-4	1.03 ± 0.04	1.04 ± 0.052	1 ± 0.067	1.01 ± 0.035	0.99 ± 0.031	0.989 ± 0.038
UniProt Q96RP9|Q96RP9-2	0.99 ± 0.021	0.981 ± 0.031	0.989 ± 0.02	0.976 ± 0.01	0.972 ± 0.022	0.949 ± 0.029
CISD1 (UniProt Q9NZ45)	1 ± 0.047	1.04 ± 0.046	1 ± 0.04	0.992 ± 0.039	1.02 ± 0.0018	0.968 ± 0.051
RBM27 (UniProt Q9P2N5)	1.04 ± 0.021	1.15 ± 0.062	1.13 ± 0.05	1.24 ± 0.12	1.25 ± 0.11	1.34 ± 0.16
